High-throughput results (PubChem)
Wnt act – activates Wnt/beta-catenin signaling in a reporter cell assay. activation, % at 9.35 µM. AID 743398. hit rate 1.2% among 300,000. activator, plate reader; in the data active means activation above about 30%, passing the limit was not always enough; inconclusive means no clear call, values can overlap the other calls
MITF act – activators of MITF-driven TRPM1 promoter activity in SK-MEL-5 cells; activation, % at 12.5 µM; SK-MEL-5 TRPM1-promoter luciferase, 24 h; % of positive control, neutral wells = 0; hit rate 0.75% among 300,000; AID 588334;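 active means mean activation of at least 80% with every replicate also reaching 80%; inconclusive means mean reaches 80% but some replicate falls short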
esBAF inh – blocks esBAF chromatin remodeling in mouse ES cells; AID 602393; reporter increase, % at 12.5 µM; hit rate 2% among 350,000; Bmi1-luciferase knock-in reporter, 24 h; 100% = twice the neutral-well signal; in the data active means activation above about 40%; inconclusive means no clear call, values can overlap the other calls;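 further: a rise in the Bmi1 reporter signal indicates esBAF inhibition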
FXN GAA850 act – activators of GAA850 frataxin (FXN) promoter. HEK293 lucGAA850 FXN promoter luciferase reporter, 24 h; percent of 10 µM SAHA response. activation, % at 6 µM. hit rate 0.56% among 360,000. AID 540364;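 active means activation above the average of all compounds screened plus 3 SD, cutoff fixed separately per campaign, cut at about 7.5% in these data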
AHR act – activates the human aryl hydrocarbon receptor; P35869; AHR-responsive luciferase reporter cells, luminescence; activation, % at 5 µM; hit rate 2.5% among 320,000; AID 2796; in the data active means activation above about 47%
A number is an active result; . = inactive; ? = inconclusive; / = no result given. Only some compounds are listed: those with a hit (about 4.2% of all), similar ones and a draw of the others.

SMILES | Wnt act | MITF act | esBAF inh | FXN GAA850 act | AHR act
O=C(/C=C/Nc1cccc(F)c1)c1ccco1 | / | 93 | 45 | . | .
COc1ccc(/C=N/Nc2ccc([N+](=O)[O-])cc2)cc1O | 33 | 104 | 81 | . | .
Cc1ccc(-c2[nH]n3c(=O)c4c(nc3c2C)CCCC4)cc1 | / | / | 53.4 | . | .
CCOc1ccc(C(=O)N2CCc3ccccc32)cc1 | . | / | 50 | . | .
C[C@@H]1CN([C@@H](C)CO)C(=O)c2cc(NC(=O)Nc3ccc4c(c3)OCO4)ccc2O[C@@H](C)CCCCO[C@@H]1CN(C)S(=O)(=O)c1cn(C)cn1 | / | / | 47 | / | /
CN(C)CCCNC(=O)C[C@H]1CC[C@@H]2[C@H](COc3ccc(NS(C)(=O)=O)cc3C(=O)N2C)O1 | / | / | . | / | /
COCCNC(=S)N/N=C(\C)c1ccc(-n2ccnc2)cc1 | / | . | / | . | 86.8
Fc1ccc(/C=N/NC2=Nc3cccc4cccc2c34)cc1 | 58.4 | . | / | . | .
CO[C@@H]1CN(C)C(=O)c2cc(NC(=O)Nc3ccccc3)ccc2OC[C@H](C)N(C(=O)CN(C)C)C[C@@H]1C | / | / | . | / | /
O=C(Nc1ccc(N2CCCC2)cc1)c1cccc(Cl)c1Cl | . | / | 85 | . | .
CCOC(=O)c1ccc(N2Cc3ccccc3C2=N)cc1 | . | . | . | . | .
COc1ccc(CNC(=O)c2ccc(C(C)(C)C)cc2)cc1 | . | 102 | / | . | .
O=C(Nc1ccc(O)cc1)c1cc2ccccc2c(=O)s1 | . | 100 | 49 | . | .
O=C(Nc1ccc2oc(-c3ccncc3)nc2c1)c1ccccc1F | / | . | . | . | .
CC(C)(C)Cc1nnc(NC(=O)c2ccc3c(c2)OCO3)s1 | . | . | 46 | . | 49
CCCc1cc(C(=O)N/N=C/c2ccc(CC)s2)c2ccccc2n1 | . | . | . | . | .
CC(C)NC(=O)N(C)C[C@@H]1Oc2ccc(NC(=O)Nc3ccc4c(c3)OCO4)cc2C(=O)N([C@H](C)CO)C[C@H]1C | / | / | . | / | /
FC(F)(F)c1nnc(-c2ccccc2)nc1N1CCOCC1 | . | . | . | . | 53
CCCN(C)C[C@@H]1Oc2ncc(Br)cc2C(=O)N([C@H](C)CO)C[C@@H]1C | / | / | . | / | /
CCOC(=O)Nc1nnc(-c2cccc(OC)c2)s1 | . | . | . | . | .
Cc1ccc(-c2ccc(CO)o2)cc1N | . | . | . | . | .
COc1ccc(-c2cc(C(=O)N/N=C/c3ccc4c(c3)OCO4)c3ccccc3n2)c(OC)c1 | . | . | . | . | 49
O=C(C=NNc1ccccc1)c1ccccc1 | 58.2 | . | . | . | /
Nc1ccc(CSc2ccccc2)cc1 | . | . | 54 | . | /
CCCN1[C@@H]2Cn3c(ccc(-c4ccccc4F)c3=O)[C@H]1[C@@H](C(=O)NCC)[C@@H]2CO | / | / | . | / | /
SMILES | Wnt act | MITF act | esBAF inh | FXN GAA850 act | AHR act
C[C@@H]1CN([C@H](C)CO)C(=O)c2cccc(NC(=O)c3ccncc3)c2O[C@H]1CN(C)S(C)(=O)=O | / | / | . | / | /
O=C(Nc1c(F)cccc1F)c1ccc(-n2cncn2)nc1 | . | . | . | . | .
COc1ccc(CN=C2Nc3ccccc3CS2)cc1 | / | / | 61 | . | .
Oc1ccccc1/C=N/Nc1ccccc1 | . | . | ? | . | .
CCn1c(C)nc2cc(C(=O)N/N=C/c3ccccc3)ccc21 | . | . | 43 | . | .
CCC(CO)Nc1ccn2nc(-c3cccc(Cl)c3)cc2n1 (stereo not drawn) | . | / | 72 | . | /
CC(=O)N/C(N)=N/c1nc(=O)c2ccccc2s1 | . | / | / | . | .
COc1ccc2[nH]c(=O)c(CN(CCc3ccccc3)C(C)=O)cc2c1 | / | . | . | . | .
O=C(/C=C/c1cccc([N+](=O)[O-])c1)NCc1cccnc1 | / | . | . | . | 63
COc1ccccc1CNC(=O)C[C@H]1C[C@H]2c3cc(NC(=O)c4cccnc4)ccc3O[C@H]2[C@@H](CO)O1 | / | / | . | / | /
COc1ccc(CN(C)C[C@@H]2Oc3ccc(NC(=O)C4CCCCC4)cc3C(=O)N([C@@H](C)CO)C[C@@H]2C)cc1 | / | / | . | / | /
COc1ccccc1NC(=O)N[C@H]1CC[C@@H](CCn2cc(-c3cccnc3)nn2)O[C@@H]1CO | / | / | . | / | /
O=C(Cc1ccccn1)NCC[C@H]1CC[C@H](NC(=O)c2ccccc2F)[C@@H](CO)O1 | / | / | . | / | /
CCCCn1c(O)c(N=NC(=O)c2ccco2)c2ccccc21 | / | . | / | . | 76
O=C(C[C@H]1C[C@@H]2c3cc(NS(=O)(=O)c4ccc(F)cc4)ccc3O[C@@H]2[C@@H](CO)O1)NCc1ccccc1F | / | / | . | / | /
Cc1ccc(/C=N/NC(=O)c2ccncc2)cc1 | . | / | . | . | .
Cc1ccc(N=Nc2c(O)ccc3n[nH]nc23)cc1 | . | . | . | . | /
